Reference: PubChem BioAssay (NCATS)
Results filed as inconclusive are left out. Calls of active or inactive are those of the source. Calls follow the shape of the dose curve; as a rule, active = well fitted inhibition curve with a large enough effect; inconclusive = small, poorly fitted or top-dose-only effect; inactive = flat fitted curve, though single readings scatter.

Key:
CRL-7250 [1] = test: Cytotoxic Profiling of Annotated Libraries Using Quantitative High-Throughput Screening (AID 1296008); details: Five cell lines viability, CellTiter-Glo ATP luminescence, 48-72 h; max response: stronger effect = lower value; as to max response: % is scaled to controls: 0 for no effect and ±100 for the full control effect
Method in brief: (§1)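 Compounds were pin-transferred onto cells and incubated 48 or 72 hr at 37 degree Celsius, 95% humidity. CellTiter-Glo was added, plates sat 10 min at room temperature, then ATP-coupled luminescence was imaged as the viability read-out.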

HEK293 = test: as above; details: Five cell lines viability, CellTiter-Glo ATP luminescence, 48-72 h; max response: stronger effect = lower value
Method in brief: as §1

HaCat [2] = test: as above; details: Five cell lines viability, CellTiter-Glo ATP luminescence, 48-72 h; max response: stronger effect = lower value
Method in brief: as §1

KB-3-1 = test: as above; details: Five cell lines viability, CellTiter-Glo ATP luminescence, 48-72 h; max response: stronger effect = lower value
Method in brief: as §1

NIH3T3 [3] = test: as above; details: Five cell lines viability, CellTiter-Glo ATP luminescence, 48-72 h; max response: stronger effect = lower value
Method in brief: as §1

HACAT [4] = test: qHTS assay to identify novel small-molecules to repurpose for Merkel cell carcinoma treatment (AID 1296009); details: MCC and control cell lines, CellTiter-Glo viability, 72 h; at 44.8 µM (top of the series) unless noted
Method in brief: (§2)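 Luminescence from CellTiter-Glo, read 10 min after addition at room temperature, reported viability following a 72 hr, 37 degree celsius treatment with NPC or MIPE compounds in titration; values normalized to plate controls.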

NIH3T3 [5] = test: as above; details: MCC and control cell lines, CellTiter-Glo viability, 72 h; at 44.8 µM (top of the series) unless noted
Method in brief: as §2

HEK293T = test: as above; details: MCC and control cell lines, CellTiter-Glo viability, 72 h; at 44.8 µM (top of the series) unless noted
Method in brief: as §2

CRL-7250 [6] = test: as above; details: MCC and control cell lines, CellTiter-Glo viability, 72 h; at 44.8 µM (top of the series) unless noted
Method in brief: as §2

Measured: max response
Also: nearly all actives have a fitted effect of over 60% in size.

N#C[C@@H](O[C@@H]1O[C@H](CO[C@@H]2O[C@H](CO)[C@@H](O)[C@H](O)[C@H]2O)[C@@H](O)[C@H](O)[C@H]1O)c1ccccc1
inactive: CRL-7250 [1] 3.46% | HEK293 4.21% | HaCat [2] | KB-3-1 5.22% | NIH3T3 [3] | HACAT [4] inactive [at 17.4 µM] | NIH3T3 [5] inactive [at 17.4 µM]

CCC(C)(C#N)O[C@@H]1O[C@H](CO)[C@@H](O)[C@H](O)[C@H]1O (stereo partly drawn)
inactive: CRL-7250 [1] -24.5% | HEK293 | HaCat [2] | KB-3-1 | NIH3T3 [3] | HACAT [4] | HEK293T | NIH3T3 [5]

CC1C/C=C/C(O)C(O)CC/C=C/c2cc(O)cc(O)c2C(=O)O1 (stereo not drawn)
inactive: CRL-7250 [1] | HEK293 | HaCat [2] -2.35% | KB-3-1 0.529% | NIH3T3 [3] 3.47% | CRL-7250 [6] | HEK293T

CC(C)=C1CC[C@]23CO[C@H](C2)[C@@](O)(C(=O)O)CCC13 (stereo partly drawn)
inactive: CRL-7250 [1] 4.82% | HEK293 | HaCat [2] -7.37% | KB-3-1 4.44% | NIH3T3 [3] 1.86% | HEK293T

C/C=C(\C)C(=O)OC1C(C)OC(OC2C(C)OC(OC3CCC4(C)C(=CCC5C4CCC4(C)C(C(C)OC6OC(COC7OC(CO)C(O)C(O)C7O)C(O)C(O)C6O)CCC54O)C3)CC2OC)C(O)C1OC (stereo not drawn)
inactive: CRL-7250 [1] -8.85% | HEK293 -2.95% | HaCat [2] | KB-3-1 0.359% | NIH3T3 [3] | HACAT [4] inactive [at 9.27 µM] | NIH3T3 [5] inactive [at 9.27 µM]

CCCCCCn1c(=O)c(C(=O)Nc2ccc(C(=O)OCCC)cc2)c(O)c2ccccc21
inactive: CRL-7250 [1] 0.836% | HEK293 | HaCat [2] | KB-3-1 | NIH3T3 [3] 4.2% | HACAT [4] inactive [at 9.27 µM] | HEK293T inactive [at 9.27 µM]

C=CC(C)(C)c1[nH]c2cccc3c2c1C[C@@H]1[C@@H]3[C@@H](OC(C)=O)[C@H](C)CN1C
inactive: CRL-7250 [1] -2.45% | HEK293 | HaCat [2] | KB-3-1 4.47% | NIH3T3 [3] | HACAT [4] | HEK293T | NIH3T3 [5]

C[C@]12CC[C@H]3[C@@H]([C@H](O)CC4=CC(=O)CC[C@@]43C)[C@@H]1CC[C@@H]2O
inactive: CRL-7250 [1] | HEK293 -7.8% | HaCat [2] -25.7% | KB-3-1 5.15% | NIH3T3 [3] | CRL-7250 [6] | NIH3T3 [5]

COC1CC(O[C@H]2CC[C@@]3(C)C(=CCC4C3C(O)[C@@H](O)[C@]3(C)[C@@H](C(C)=O)CC[C@]43O)C2)OC(C)C1OC1CC(OC)C(OC2OC(C)C(O)C(O)C2O)C(C)O1 (stereo partly drawn)
inactive: CRL-7250 [1] -8.18% | HEK293 | HaCat [2] | KB-3-1 | NIH3T3 [3] | HACAT [4] inactive [at 9.27 µM] | HEK293T inactive [at 9.27 µM] | NIH3T3 [5] inactive [at 9.27 µM]

CCCCCOc1cc2c(cc1-c1cc(/C=C/C(=O)O)ccc1O)C(C)(C)CCC2(C)C
inactive: CRL-7250 [1] -2.58% | HEK293 | HaCat [2] | KB-3-1 | NIH3T3 [3] -4.13% | HACAT [4] | HEK293T

COc1cc(C(=O)O[C@H]2[C@@H]3C=CO[C@@H](O[C@@H]4O[C@H](CO)[C@@H](O)[C@H](O)[C@H]4O)[C@@H]3[C@@]3(CO)O[C@@H]23)ccc1O
inactive: CRL-7250 [1] -1.79% | HEK293 4.28% | HaCat [2] | KB-3-1 | NIH3T3 [3] | HACAT [4] inactive [at 17.4 µM] | NIH3T3 [5] inactive [at 17.4 µM]

Cc1c(Cl)cccc1S(=O)(=O)Nc1nc(CC(=O)N2CCN(C)CC2)cs1
inactive: CRL-7250 [1] 0.391% | HEK293 -10.3% | HaCat [2] | KB-3-1 | NIH3T3 [3] | HACAT [4] | NIH3T3 [5]

CCCN1CCO[C@H]2c3cc(O)ccc3OC[C@@H]21
inactive: CRL-7250 [1] | HEK293 | HaCat [2] 3.96% | KB-3-1 | NIH3T3 [3] | CRL-7250 [6] | HEK293T | NIH3T3 [5]

CN1CCC[C@@H]1Cc1c[nH]c2ccc(Nc3ncccc3[N+](=O)[O-])cc12
inactive: CRL-7250 [1] | HEK293 -20.4% | HaCat [2] -5.05% | KB-3-1 -5.99% | NIH3T3 [3] | CRL-7250 [6] | NIH3T3 [5]

C=C(CO)C(=O)O[C@H]1C/C(C)=C/CC/C(CO)=C/[C@H]2OC(=O)C(=C)[C@H]12
inactive: CRL-7250 [1] -2.43% | HEK293 -5.5% | HaCat [2] | KB-3-1 | NIH3T3 [3] | HACAT [4] | NIH3T3 [5]
